Common to all, as to test: NCI-60 one-dose screen, 48 h (100 = growth as untreated, 0 = no growth, -100 = all killed)
Holding throughout (conditions): 10 µM unless noted

The test system of experiment [1] is DU-145 prostate.
In experiment [2] the test system is K-562 leukemia.
In experiment [3] the test system is MALME-3M melanoma.
The test system of experiment [4] is MDA-MB-231 breast.
Experiment [5] relates to RXF 393 renal.
In experiment [6] the test system is SF-268 CNS.
The test system of experiment [7] is SF-295 CNS.
Experiment [8] concerns SF-539 CNS.
Experiment [9] concerns UACC-257 melanoma.
Experiment [10] deals with M14 melanoma.
The subject of experiment [11] is HCT-15 colon.
Experiment [12] has as its system HT29 colon.
In experiment [13] the test system is SNB-75 CNS.
The test system of experiment [14] is SNB-19 CNS.
The subject of experiment [15] is U251 CNS.
Experiment [16] deals with PC-3 prostate.
Experiment [17] relates to SK-MEL-5 melanoma.
Experiment [18] has as its system UACC-62 melanoma.
For experiment [19], the system named is LOX IMVI melanoma.
Experiment [20] relates to SK-MEL-28 melanoma.

The panel holds about 83,000 compounds, 20% with a hit somewhere; the sample as a whole holds those more often.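 Note: values are percent growth. 100 is the growth of untreated cells, values between 100 and 0 indicate rising inhibition; between -100 and 0 indicates cell death.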 Unmarked numbers belong to inactive results. Active and inactive are the calls of the source. Rule for the calls: active = growth percent below 10; inactive = the rest.

Consider seven molecules from PubChem BioAssay (NCI).

`O=C(/C=C(/C=C/c1ccc2[nH]ccc2c1)OB(F)F)/C=C/c1ccc2[nH]ccc2c1`: the growth in experiment [1] is 3.56% (active); in experiment [2] it was -21.9% (active); in experiment [3] it was 31.1%; in experiment [4], 12.2%; in [5], -57.6% (active); in experiment [6], 16.7%. In addition, the growth in [7] is -25.4% (active); in experiment [8], -7.54% (active); in [9], 43.3%; in experiment [10], -27.5% (active); in experiment [11] it was -52.9% (active); in experiment [12], -55.7% (active). The growth is 23.1% in [13]; 12.9% in experiment [14]; -84.1% (active) in experiment [15]; -6.64% (active) in [16]; 12.2% in experiment [17]; -21.5% (active) in [18]. In addition, the growth in experiment [19] is -64.3% (active); in experiment [20], 22%.

Take `CC(C)(Sc1cc(C(C)(C)C)c(OC(=O)CCCC(=O)O)c(C(C)(C)C)c1)Sc1cc(C(C)(C)C)c(OC(=O)CCCC(=O)O)c(C(C)(C)C)c1`: the growth is 51.4% in experiment [1]; 35.1% in experiment [2]; 46.2% in experiment [3]; 57.8% in [4]; 37.6% in experiment [5]; 28.6% in experiment [6]. Further, the growth was 33.7% in experiment [7]; 6.97% (active) in experiment [8]; 46.7% in experiment [9]; 45.5% in experiment [10]; 7.28% (active) in experiment [11]; 26.9% in experiment [12]. Besides, the growth in [13] was 68%; in experiment [14], 29.6%; in experiment [15], 14.4%; in [16] it was 36.2%; in [17], -3.74% (active); in experiment [18] it was -19.7% (active). In addition, the growth was 27.1% in [19] and 24.9% in experiment [20].

As to `Cn1ccnc1C(=O)/C=C/c1ccc(C(=O)Nc2ccccc2O)cc1`, the growth is 45.6% in experiment [1]; 7.38% (active) in experiment [2]; 57.8% in [3]; 46.2% in experiment [4]; 21.7% in experiment [5]; 13.2% in [6]. The growth in experiment [7] is 6.78% (active); in [8], -19.3% (active); in [9], 48.6%; in experiment [10], 71.5%; in experiment [11] it was 7.09% (active); in experiment [12] it was 24.7%. Moreover, the growth in experiment [13] was 46.2%; in [14], 14.3%; in experiment [15] it was 5.29% (active); in experiment [16], 23.5%; in experiment [17], 89.3%; in experiment [18], 50.6%. Besides, the growth in experiment [19] was -18% (active); in [20], 73.4%.

Regarding `CC(=O)N1N=C(c2ccc(C(F)(F)F)c(F)c2)CC1c1[nH]c(C)c(C(=O)NCC(F)(F)F)c1C` (stereo not given), the growth was 85.5% in experiment [1]; 97.6% in experiment [2]; 43.5% in experiment [3]; 38.8% in experiment [4]; 31% in experiment [5]; 60.7% in experiment [6]. The growth was 70.9% in experiment [7]; 56.3% in experiment [8]; 91.6% in experiment [9]; 78.8% in experiment [10]; 95.3% in experiment [11]; 78.5% in [12]. Also, the growth is -8.37% (active) in experiment [13]; 47.9% in experiment [14]; 78.8% in [15]; 70.8% in [16]; 81.7% in experiment [17]; 87.7% in [18]. Besides, the results for the growth in experiment [19] and in [20] were 71.5% and 69.8%, respectively.

In the case of `Nc1cc(C(=O)NC[C@H]2CN(c3ccc(N4CCC(C(=O)O)CC4)cc3)C(=O)O2)ccc1Cl`, the growth in [1] was 109%; in experiment [2] it was 92.1%; in experiment [3] it was 94%; in experiment [4] it was 94.2%; in [5], 112%; in experiment [6], 98.4%. For the same molecule, the growth in experiment [7] is 103%; in [8], 93.7%; in experiment [9] it was 98.8%; in [10], 98.2%; in experiment [11], 102%; in [12], 104%. Besides, the growth in experiment [13] is 84.8%; in experiment [14], 98.7%; in [15], 103%; in [16], 101%; in experiment [17], 103%; in experiment [18], 95.8%. Further, the growth was 97% in experiment [19] and 109% in experiment [20].

On to `COc1ccc(Nc2nc(-c3cc(O)c(C)c(C)c3O)cs2)cc1`, for which the growth in [1] is 87.3%; in experiment [2] it was 23.9%; in experiment [3] it was 95.2%; in [4], 88.5%; in [5] it was 78.7%; in experiment [6], 64.7%. Moreover, the growth is 84.1% in experiment [7]; 81.6% in experiment [8]; 98.1% in experiment [9]; 76.2% in [10]; 50.4% in [11]; 105% in [12]. In addition, the growth in experiment [13] was 78.8%; in experiment [14] it was 102%; in [15], 70.2%; in experiment [16], 43.9%; in experiment [17], 82.3%; in experiment [18], 68.9%. For the same molecule, the growth is 61.5% in [19] and 99.5% in [20].

For `Nc1[nH]n2cc(-c3ccccc3)nc2c1N=Nc1ccc(S(N)(=O)=O)cc1`, the growth in [1] was 42.9%; in experiment [2] it was 32.9%; in [3], 25.6%; in experiment [4], 20%; in [5], 6.61% (active); in experiment [6], 36.5%. For the same molecule, the growth in experiment [7] is 48%; in experiment [8], 19.6%; in [9] it was 68.9%; in experiment [10], 31.4%; in experiment [11], 22.8%; in experiment [12] it was 38.8%. In addition, the growth in experiment [13] was 1.09% (active); in experiment [14], 60.4%; in [15] it was 38.7%; in [16], 32.4%; in [17], 26.8%; in experiment [18], 31.3%. In addition, the growth is 17.4% in experiment [19] and 45% in experiment [20].
